# Measurements from PubChem BioAssay AID1851 (National Center for Advancing Translational Sciences (NCATS), 2009).
# “And” between values parts separate entries of the source, which are not always exact repeats. Equal values may be shown once. Out of some 16,000 compounds screened, about 5,800 (36%) were called active. Roughly 23% stayed inconclusive and do not appear here. Calls follow the shape of the dose curve; as a rule, active = well fitted curve in the direction sought with a large enough effect; inconclusive = small, poorly fitted or top-dose-only effect, or effect the other way; inactive = no such curve, though single readings can be large or run the other way. The list shows a part of the results.
# Molecular target: Cytochrome P450 2C19 (Homo sapiens) (UniProt P33261)
# Sequence (P33261 whole entry, looked up): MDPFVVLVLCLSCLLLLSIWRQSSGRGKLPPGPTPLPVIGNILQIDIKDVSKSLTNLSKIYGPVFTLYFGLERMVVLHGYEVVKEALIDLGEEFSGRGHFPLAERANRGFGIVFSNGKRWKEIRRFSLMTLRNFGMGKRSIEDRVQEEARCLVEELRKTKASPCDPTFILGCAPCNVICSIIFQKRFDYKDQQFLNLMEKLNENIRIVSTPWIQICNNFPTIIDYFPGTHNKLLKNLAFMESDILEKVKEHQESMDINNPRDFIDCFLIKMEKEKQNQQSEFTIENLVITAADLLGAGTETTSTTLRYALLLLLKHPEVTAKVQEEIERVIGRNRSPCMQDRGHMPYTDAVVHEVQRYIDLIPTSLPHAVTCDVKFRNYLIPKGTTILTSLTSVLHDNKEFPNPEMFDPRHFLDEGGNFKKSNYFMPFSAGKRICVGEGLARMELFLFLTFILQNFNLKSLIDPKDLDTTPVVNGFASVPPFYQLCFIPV
# Assay: Cytochrome panel assay with activity outcomes
# Details: recombinant CYP, pro-luciferin dealkylation, luminescence, p450-cyp2c19; series mostly up to 57.1 µM; activity, negative = inhibition: at the top concentration
# % is scaled to controls: 0 for no effect and ±100 for the full control effect.
Compound,AC50,"activity, negative = inhibition"
Cc1cccc(CSc2cccc3cccnc23)c1,2.24 µM (active),
COc1ccc(NC(=O)N2CCCC3(CCN(C(=O)c4cccn4C)CC3)C2)cc1,,-8.93% (inactive)
CCn1c(=O)c2[nH]c(-c3ccccc3)nc2n(CC)c1=O,,21.9% (inactive)
COc1ccc(Sc2ccc(NC(=O)c3ccccc3Cl)cc2C#N)cc1,2.82 µM (active),
CN(C)C(=N)N=C(N)N,,2.73% [at 25.6 µM] (inactive)
COC(=O)[C@@]1(Cc2ccccc2)[C@H]2c3cc(C(=O)N4CCCC4)n(Cc4c(CO)[nH]cc(C)c4=O)c3C[C@H]2CN1C(=O)c1ccccc1,10 µM (active),
c1ccc(SCc2nc3ccccc3[nH]2)cc1,1.41 µM (active),
COC(=O)[C@@]1(Cc2ccc(F)cc2)[C@H]2c3cc(C(=O)N(C)C)n(Cc4ccc(C)c(F)c4F)c3C[C@H]2CN1C(=O)c1ccccc1,15.8 µM (active),
O=C(O)c1ccccc1NCn1c(=S)sc2ccccc21,,-40.3% [at 11.4 µM] (inactive)
COC(=O)c1c(NC(=O)c2ccco2)sc2c1CCC2,4.47 µM (active),
O=S(=O)(O)c1cc(O)c2c(N=Cc3ccccc3O)cc(S(=O)(=O)O)cc2c1,1.58 µM (active),
COc1cccc(-c2cncnc2-n2ccnc2)c1,0.631 µM (active),
O=c1cnc2cnc(Oc3ccccc3)nc2n1CCc1ccccc1,6.31 µM (active),
COc1ccc(N2CCN(C(=S)Nc3cc(C)cc(C)c3)CC2)cc1,,-17.2% (inactive)
CC#CCOC(=O)c1c(C)nc2sc3c(c2c1N)CC[C@@H](O)C3,25.1 µM (active),
O=c1[nH]c2ccccc2c2ccccc12,,-30.4% (inactive)
O=c1n(-c2ccccc2)c(=O)n2n1CC[C@H]1/C(=N\OC[C@@H](O)COCc3ccco3)[C@H]3O[C@@H]3[C@@H](O)[C@@H]12,,18.2% [at 11.4 µM] (inactive) and 1.03% [at 11.4 µM] (inactive)
Cc1ccccc1OCC(=O)NC(=S)Nc1ccc(Br)c(C)n1,,-10.9% (inactive)
COc1cc(C(=O)OC(C)C(=O)Nc2ccc3c(c2)OCO3)ccc1OCc1c(C)noc1C (centres undefined),14.1 µM (active),
CN(C(=O)c1cnc(N2CCN(c3ncccn3)CC2)c2ccccc12)c1ccc(Cl)cc1,1.58 µM (active),

Compound,AC50,"activity, negative = inhibition"
COc1ccc2[nH]cc(CCNc3ncnc4ccc(-c5ccc(C(=O)N(C)C)cc5)cc34)c2c1,7.94 µM (active),
COc1c(Cl)cc(Cl)cc1CNCCNCCO,,14.6% (inactive)
O=c1c(Cl)c(N2CCN(S(=O)(=O)c3ccc(F)cc3)CC2)cnn1-c1cccc(Cl)c1,4.47 µM (active),
COc1ccc(NC(=O)CSc2nc3ccccc3cc2Cc2ccccc2)cc1,0.0282 µM (active),
Nc1nc(Cl)nc2c1ncn2[C@@H]1O[C@@H](COP(=O)(O)OP(=O)(O)OP(=O)(O)O)[C@@H](O)[C@H]1O,,29.1% (inactive)
O=C(O)CCNc1ncnc2nc[nH]c12,,35.9% [at 11.4 µM] (inactive)
Cc1nnc(-c2cnn(-c3ccccc3)c2N)n1Cc1ccccc1,,-12.1% (inactive)
O=c1oc2ccccc2cc1-c1csc(NN=C2CCCCC2)n1,1.58 µM (active),
CC1CCC(=NNC(=O)Cc2ccccc2)CC1 (centres undefined),25.1 µM (active),
O=S1(=O)[C@H]([C@H]2CC3c4ccccc4C2c2ccccc23)[C@@H](N2CCCCC2)[C@@H]1c1ccccc1,2.51 µM (active),
COc1ccc(CC(NC(C)=O)C(=O)NC2CCN(C(=O)Nc3ccc(Cl)cc3)CC2)cc1OC (centres undefined),,-29.6% (inactive)
COc1ccc(CNc2ccnc(-c3c(C)noc3C)n2)c(OC)c1,1.58 µM (active),
CC(=O)COC(=O)CCc1nc2ccccc2[nH]c1=O,11.2 µM (active),
COc1ccccc1CN1CCCC2(CCN(C(=O)c3ccncc3)CC2)C1,,-42.2% (inactive)
COc1nc(Cl)nc(Cl)c1Cl (tested in a mixture with another compound),,-12.4% [at 11.4 µM] (inactive)
CCOC(=O)CSCC(NC(=O)OC(C)(C)C)C(=O)OCC (centres undefined),10 µM (active),
COCCn1c(=O)c(-c2ccc(OC)cc2)nc2cnc(N3CCNCC3)nc21,,-6.8% (inactive)
COc1nc(C)nc(Cl)c1NC1=NCCN1,,-32% [at 25.6 µM] (inactive)
CCC/C=C(\CCC)C(NS(=O)(=O)c1ccc(Cl)cc1)c1ccccc1 (centres undefined),0.398 µM (active),
N#Cc1ccc(C(=O)Nc2ccc(N3CCN(C(=O)c4ccco4)CC3)cc2)c(F)c1,,32.4% (inactive)

Compound,AC50,"activity, negative = inhibition"
CC[C@H](CO)NCCN[C@@H](CC)CO,,22.2% [at 25.6 µM] (inactive)
Cn1c(=O)c2[nH]c(-c3ccccc3)nc2n(C)c1=O,,29.4% (inactive)
COCCn1c(=O)c(CCc2ccccc2)nc2cnc(Oc3cccc(Cl)c3)nc21,15.8 µM (active),
O=C1Nc2ccc(F)cc2C12Nc1ccccc1-c1nnc(SCc3ccccc3F)nc1O2 (centres undefined),4.47 µM (active),
COc1ccccc1CCn1c(=O)c(-c2ccc(F)c(F)c2)nc2cncnc21,1.26 µM (active),
CN1CC(c2ccccn2)C2(SC(=S)N(Cc3ccccc3)C2=O)C12C(=O)Nc1ccccc12 (centres undefined),1.12 µM (active),
O=S(=O)(c1ccccc1)N1CCC2(CC1)CN(C(c1ccccc1)c1ccccc1)C2,,-6.26% (inactive)
NCCOB(c1ccccc1)c1ccccc1,,-41% (inactive)
CCOc1cccc2cc(C(N)=O)c(=NCc3ccccc3)oc12,10 µM (active),
CC(C)(C)OC(=O)NCCc1nnc(SCC(=O)Nc2cccc(Cl)c2)o1,3.98 µM (active),
O=C(NC(=S)N(Cc1ccccc1)Cc1ccccc1)c1ccccc1F,2.24 µM (active),
O=C(c1ccncc1)N1CCC2(CCN(Cc3nccs3)CC2)CC1,,6.61% (inactive)
CC(C)N=c1cc2n(-c3ccc(Cl)cc3)c3ccccc3nc-2cc1Nc1ccc(Cl)cc1,,-25.3% [at 25.6 µM] (inactive)
COc1cc(Cn2cnnn2)ccc1O,,-23.8% (inactive)
c1ccc(CCSc2nccn2-c2ccccc2)cc1,1.26 µM (active),
CC1CC(C)CN(CCCNC(=O)C2CCCN(c3nnc(N4CCCC4=O)s3)C2)C1 (centres undefined),,-4.77% (inactive)
O=C(CCNS(=O)(=O)c1cccs1)N1CCc2ccccc2C1,2.24 µM (active),
N#Cc1cccc(NC(=O)N2CC3(CCN(C(=O)c4cc(C(F)(F)F)cc(C(F)(F)F)c4)CC3)C2)c1,0.631 µM (active),
O=C(CSc1nc2ccccc2c(=O)n1CCCC(=O)N1CCCC1)NCc1ccco1,4.47 µM (active),
